Only some compounds are listed: those with a hit (about 9.3% of all), similar ones and a draw of the others.
HCMV inh – qHTS Assay for inhibitors of the human cytomegalovirus (HCMV). HFF cells, HCMV-luciferase reporter, 72 h; stronger effect = lower value. activity change, negative = inhibition, % at 57.5 µM. 410,000 compounds, 4.5% hits; in the data active = activity change below about -60%; inconclusive = no clear call, values can overlap the other calls; inactive = above about -39%
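Human foreskin fibroblasts infected with luciferase-reporter HCMV at MOI 1 PFU/cell, compounds at two doses. Luciferase measured 72 h post infection; normalized to buffer-only basal and Salinomycin (10uM) controls.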
HCV inhibitor – qHTS Assay for Inhibitors of Hepatitis C Virus (HCV). Huh7.5.1 HCVcc-Cre infection, luciferase reporter, 44 h. Potency, µM (doses to about 41.8 µM), for inactives: top-dose activity change, negative = inhibition, actives largely listed as inhibitors. 340,000 compounds, 3.4% hits. AID 651820, 2012; note: potency is the fitted concentration of half-maximal effect
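Whole-lifecycle infectious HCVcc-Cre system; cells 1,000/well, compound then virus (~0.5 moi) added 4 h after plating, 44 h culture. Luciferase read 15 sec following 15 min substrate incubation, room temp.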
FMDV inh – High Throughput Screening for Foot and Mouth Disease Virus Antivirals. FMDV antiviral cell-based qHTS. Potency, µM (series often up to 57.9 µM), for inactives: top-dose activity change, negative = inhibition, hits mostly inhibitors. 410,000 compounds, 1.2% hits. AID 1159524, 2015; calls by dose curve; tested in HEK293T cells; note: read-out not given here; potency is the fitted concentration of half-maximal effect; nearly all actives have a fitted effect of over 45% in size
VACV Venus inh – qHTS for Stage-Specific Inhibitors of Vaccinia Orthopoxvirus: Venus Reporter Primary qHTS; Vaccinia virus Venus reporter expression, fluorescence; Potency, µM (titrated, usually from 36.5 µM), without a hit: at the highest dose activity change, negative = inhibition, usual class: inhibitors; 330,000 compounds, 0.46% hits; AID 720580, 2013; calls by dose curve; tested in A549 cells; note: potency is the fitted concentration of half-maximal effect; nearly all actives have a fitted effect of over 30% in size
Sm TGR inh – qHTS Assay for the Inhibitors of Schistosoma Mansoni Peroxiredoxins; 360,000 compounds, 3% hits; purified TGR, DTNB reduction, TNB absorbance 405 nm; AID 485364, 2010; Potency, µM (titrated, usually from 114 µM), for the others: top-dose activity change, negative = inhibition, most hits filed as inhibitors; note: potency is the fitted concentration of half-maximal effect; nearly all actives have a fitted effect of over 60% in size
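Kinetic colorimetric format: TGR-catalysed, NADPH-driven DTNB reduction monitored via TNB absorbance. Enzyme dispensed at 20 nM; compound exposure 15 min at room temperature before reaction start.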
Vaccinia mCherry – qHTS for Stage-Specific Inhibitors of Vaccinia Orthopoxvirus: mCherry Reporter Primary qHTS; Vaccinia virus mCherry reporter infection, fluorescence; Potency, µM (highest dose often 36.5 µM), without a hit: at the top dose activity change, negative = inhibition, actives largely listed as inhibitors; 310,000 compounds, 0.63% hits; calls by dose curve; tested in A549 cells; note: potency is the fitted concentration of half-maximal effect; nearly all actives have a fitted effect of over 35% in size
* marks the source's active call; other numbers are inactive results; [ ] = another dose, or the depositor's remark. Unless noted, calls come from the whole dose curve; as a rule, active = well fitted curve in the direction sought with a large enough effect; inconclusive = small, poorly fitted or top-dose-only effect, or another doubt; inactive = no such curve, though single readings can be large; an effect the other way counts as inactive or inconclusive. % is set by controls: 0 for no effect and ±100 for the full control effect.

`Cc1ccc(-n2c(-c3ccc(Cl)cc3)c[n+]3c2CCC3)cc1` gave HCMV inh -91.2*, HCV inhibitor inconclusive, FMDV inh inconclusive and Sm TGR inh 14.0%.
For CCOC(=O)c1ccc2ncc(C(=O)OCC)c(NCCCN3CCOCC3)c2c1 the results were HCMV inh 19.5, HCV inhibitor 7.2%, VACV Venus inh 3.9%, Sm TGR inh inconclusive and Vaccinia mCherry -10.5%.
O=C1OC2(CCCCC2)OC(=O)C1=CNc1ccc2c(c1)OCO2 was read as HCMV inh -9.0, HCV inhibitor 7.4%, FMDV inh 28.3% and Sm TGR inh -15.3%.
Cc1ccc2oc(=O)c3cnn(CC(=O)Nc4ccc(Br)cc4C)c3c2c1 was read as HCMV inh 8.2, FMDV inh -6.5%, VACV Venus inh -10.0%, Sm TGR inh -0.3% and Vaccinia mCherry -4.1%.
For Cc1ccc(-c2nc(Nc3cccc(O)c3)c3ccccc3n2)cc1 the results were HCMV inh inconclusive, HCV inhibitor 28.2µM*, FMDV inh -24.2% and Sm TGR inh -15.1%.
`Cc1ccc(/C=C2\C(=O)NC(=O)N(CCc3ccc(F)cc3)C2=O)s1` gave HCMV inh -8.7, HCV inhibitor 6.9%, FMDV inh -26.6%, VACV Venus inh 0.4%, Sm TGR inh inconclusive and Vaccinia mCherry -7.3%.
`COc1cc(NC(=O)CC2C(=O)N(c3cccc(C)c3)C(=O)N2Cc2ccco2)cc(OC)c1` (stereo unspecified) gave HCMV inh -32.0, FMDV inh -5.6%, VACV Venus inh -6.3%, Sm TGR inh 50.1µM* and Vaccinia mCherry -6.0%.
CC(C(=O)NCCN1C(=O)S/C(=C\c2cccnc2)C1=O)N1C(=O)c2ccccc2C1=O (stereo unspecified) was read as HCMV inh -8.3, HCV inhibitor 7.4%, FMDV inh -30.2% and Sm TGR inh 3.5%.
Screening COc1ccc(NC(=O)c2ccc(NC(=O)c3ccco3)cc2)c(OC)c1 returned HCMV inh -36.5, HCV inhibitor inconclusive, FMDV inh 2.2%, VACV Venus inh 0.0%, Sm TGR inh -6.8% and Vaccinia mCherry inactive.
COc1ccccc1C(=O)Nc1ccnn1C1CCN(C(=O)c2cnsn2)CC1 was read as HCMV inh -102.6*, HCV inhibitor 15.7%, FMDV inh 40.2%, VACV Venus inh -2.1%, Sm TGR inh 0.0% and Vaccinia mCherry -4.2%.
For Cc1ccc2nc(SC(C)C(=O)NC3CCCC3)[nH]c2c1 (stereo unspecified) the results were HCMV inh -33.6, HCV inhibitor -17.7%, FMDV inh -12.8%, VACV Venus inh 3.1% and Vaccinia mCherry -12.5%.
For O=S(=O)(NCC(c1ccco1)S(=O)(=O)c1cccs1)c1ccc(F)c(C(F)(F)F)c1 (stereo unspecified) the results were HCMV inh -30.3, FMDV inh 28.7%, VACV Venus inh -21.6%, Sm TGR inh 0.1µM* and Vaccinia mCherry -20.9%.
For c1ccc2c(c1)ncn2-c1ncnc2sc3c(c12)CCCC3 the results were HCMV inh -63.7*, HCV inhibitor -4.8%, FMDV inh 0.0% and Sm TGR inh 11.5%.
Screening CC(=O)COC(=O)C1CCN(S(=O)(=O)c2cc([N+](=O)[O-])ccc2Cl)CC1 returned HCMV inh 36.6, HCV inhibitor 5.9%, FMDV inh -9.9%, VACV Venus inh -8.6%[7.34 µM], Sm TGR inh 7.94µM* and Vaccinia mCherry -12.5%[7.34 µM].
`Cc1nc2cc(NC(=O)c3ccc(Br)s3)ccc2s1` gave HCMV inh inconclusive, HCV inhibitor 11.2µM*, FMDV inh -35.1% and Sm TGR inh -24.3%.
Cc1nc2sc3c(NCc4ccco4)ncnc3c2c2c1COC(C)(C)C2 was read as HCMV inh -35.1, HCV inhibitor inconclusive, FMDV inh inconclusive, VACV Venus inh -17.5%, Sm TGR inh inconclusive and Vaccinia mCherry inconclusive.
CN1CCN(C(=O)c2ccc3c(c2)S(=O)(=O)c2ccccc2C3=O)CC1 was read as HCMV inh -62.5*, HCV inhibitor -17.7%[8.37 µM], FMDV inh -12.5%, VACV Venus inh -17.1%, Sm TGR inh -17.2% and Vaccinia mCherry inconclusive.
Screening Nc1c(C(=O)NCC2CCCO2)sc2nc3c(c(-c4ccco4)c12)CC/C3=C\c1ccco1 (stereo unspecified) returned HCMV inh inconclusive, HCV inhibitor inconclusive, FMDV inh -0.7%, VACV Venus inh 5.2%, Sm TGR inh 17.8µM* and Vaccinia mCherry -10.3%.
CCOc1cc(C2/C(=C(/O)c3ccc(OC)cc3)C(=O)C(=O)N2CC2CCCO2)ccc1O (stereo unspecified) was read as HCV inhibitor 9.8%, FMDV inh -9.4%, VACV Venus inh 12.9%[7.34 µM], Sm TGR inh -1.0% and Vaccinia mCherry 3.8%[7.34 µM].
Screening O=C(/C=C/c1cccs1)Nc1cccc(NC(=O)/C=C/c2cccs2)n1 returned HCMV inh -24.7, HCV inhibitor inconclusive, FMDV inh -21.4%, VACV Venus inh -26.5%, Sm TGR inh -7.5% and Vaccinia mCherry -5.8%.
`CCC1=Nc2cc(C(=O)NCCN3CCOCC3)ccc2Sc2ccc(Br)cc21` gave HCMV inh -30.2, HCV inhibitor -17.9%, FMDV inh -26.6% and Sm TGR inh -3.1%.
For FC(F)Oc1ccc(-n2cc(-c3ccccc3)[n+]3c2CCCCC3)cc1 the results were HCMV inh -21.4, HCV inhibitor -10.7%, FMDV inh inconclusive, VACV Venus inh -12.5%, Sm TGR inh 23.9% and Vaccinia mCherry -14.8%.
`O=C(CSCc1ccc(F)cc1)N1CCN(c2ccc(Cl)cc2)CC1` gave HCMV inh inconclusive, FMDV inh inconclusive, VACV Venus inh -19.5%, Sm TGR inh 1.8% and Vaccinia mCherry -21.2%.
For CC1(C)Cc2c(sc3c2c(=N)n(Cc2ccco2)c(=O)n3Cc2ccc(F)cc2)CO1 the results were HCMV inh -15.1, HCV inhibitor inconclusive, FMDV inh -20.9%, VACV Venus inh inconclusive and Sm TGR inh 0.0%.
`CC(C)N1CCc2c(sc(NC(=O)c3ccco3)c2C(N)=O)C1` gave HCMV inh -76.1*, HCV inhibitor -12.3%, FMDV inh 0.0%, VACV Venus inh -26.4%, Sm TGR inh 50.1µM* and Vaccinia mCherry inconclusive.
For CCn1nnnc1NC(=O)c1cc(Cl)c(OC)c(Cl)c1 the results were HCMV inh -62.9*, HCV inhibitor -10.1%, FMDV inh -14.1%, VACV Venus inh -18.8% and Vaccinia mCherry inactive.
Screening CCSc1ncc(Cl)c(C(=O)Nc2ccc(S(=O)(=O)N(C)c3ccccc3)cc2)n1 returned HCMV inh -21.5, FMDV inh -5.5%, VACV Venus inh -9.6%, Sm TGR inh 12.8% and Vaccinia mCherry -18.4%.

Screens: PubChem, National Center for Advancing Translational Sciences (NCATS)
